Compounds without any hit were thinned out: in the full panel of roughly 83,000, 20% have a hit.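 96-well plates, one dose, 48 hours. Percent growth reported; active if below 10.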 Values without a mark were called inactive. The source made the active and inactive calls.
Tested on: M14 melanoma
Assay: NCI-60 one-dose screen, 48 h (100 = growth as untreated, 0 = no growth, -100 = all killed)
Details: 10 µM unless noted
Procedure: Growth inhibition of the M14 human tumor cell line is measured as a screen for anti-cancer activity. Cells are grown in 96 well plates and exposed to the test compound for 48 hours. Compounds are tested at a single concentration, which is 10^-5 M for most compounds. The reported endpoint is percent growth (GI% or GIPRCNT), where numbers from 0 - 100% represent growth inhibition, and numbers from -100% - 0 represent cell death. For example, a value of 40 represents 60% growth inhibition. A value of 0 means no net growth occurred over the course of the experiment. A value of -40 indicates 40% of cells at the beginning of the experiment died by the end of the experiment. A value of -100 means all cells are dead at the end of the experiment.
NCI-60 Human Tumor Cell Lines Screen was performed using the standard one-dose NCI protocol, which is described in more detail at https://dtp.cancer.gov/discovery_development/nci-60/default.htm.
Compounds with GIPRCNT values below 10 were considered active. Activity score was based on GIPRCNT using the following formula: […]
Score is 0 for GIPRCNT values of 100 or above, 50 for GIPRCNT values of 0, and 100 for GIPRCNT values of -100.

First: O=C(OCC1CC2(Cl)C(Cl)=C(Cl)C1(Cl)C2(Cl)Cl)C1C(C(=O)OCC2CC3(Cl)C(Cl)=C(Cl)C2(Cl)C3(Cl)Cl)C2(Cl)C(Cl)=C(Cl)C1(Cl)C2(Cl)Cl (stereo not given)
Second: Cc1c([C@H](C(Cl)Cl)[C@H](O)[C@H]2C[C@H](C)C(=O)O2)ccc2c1C(=O)[C@H]1[C@H]2C[C@@H](Br)[C@@]23O[C@@H](CO[C@H]2O)CC13C (stereo not given in full)
The growth of the first is higher: 98.5% for the first, 33.2% for the second.

Going from `COc1cc2ncnc(Nc3ccc4c(cnn4C(=O)Nc4ccccc4)c3)c2cc1OC` to `COc1cc(OC)c(NC(=O)n2ncc3cc(Nc4ncnc5ccccc45)ccc32)cc1Cl`, the growth rises from 95.7% to 100%.

First: CCCCCCC(C)N(CC(C)(C)O)C(=O)c1ccc([N+](=O)[O-])cc1 (stereo not given)
Second: C=C(NC(=O)[C@H](C(C)C)N(C)c1cccc2[nH]ccc12)C(=O)OC
The growth of the first is lower: 93.4% for the first, 94.9% for the second.

Going from `Cc1ccc2c(c1)C(=O)CCS2` to `Cc1ccc(CC(=O)O)c(C)c1`, the growth rises from 96.1% to 102%.

First: C=CCC(CCC(CC=C)C(=O)OCC)C(=O)OCC (stereo not given)
Second: COC(=O)CC(=O)C(=O)OC
The growth of the first is higher: 102% for the first, 100% for the second.

First: CC1(C)Oc2cc3oc(=O)ccc3cc2C[C@@H]1OCCOS(=O)(=O)c1ccc(C#N)cc1
Second: COc1ccc2cc(C(C)C(=O)Nc3ccc(S(=O)(=O)Nc4cc(C)on4)cc3)ccc2c1 (stereo not given)
The growth of the first is lower: 98.4% for the first, 103% for the second.

First: CC1=C(C)C(=O)C(C(C)C2=C(C)C(=O)C(C)=C(C)C2=O)=C(C)C1=O
Second: COC1=C(OC)C(=O)c2ccccc2C1=O
The growth of the first is higher: 108% for the first, 105% for the second.

First: CC(=O)NNC(=O)c1sc(NC(C)=O)nc1C
Second: CCOC(=O)NC1=NCC(C)(C)S1
The growth of the first is higher: 115% for the first, 103% for the second.

Compared with `COc1ccc(Oc2[nH]n(C3=Nc4ccccc4Sc4ccccc43)c(=O)c2C#N)cc1`, `COc1ccc2sc(-n3nc4nc5n(c(=O)c4c3N)-c3ccccc3Sc3ccccc3-5)nc2c1` is lower in growth: 104% for the first, 77.1% for the second.

Compared with `Cc1cc(CSc2ccc(Cl)cc2)ccc1N`, `COc1cc(NC(=O)CSc2nc3ccc(Cl)cc3c(=O)n2-c2ccc(F)cc2)cc(OC)c1OC` is lower in growth: 101% for the first, 84.8% for the second.

Compared with `COc1ccc(/C=C2\CCCC3=C2N=C2SC=NN2C3c2ccc(OC)c(OC)c2)cc1OC` (stereo not given), `COc1cc(-c2cc3cnccc3c3nc(N)c4ccncc4c23)cc(OC)c1OC` is higher in growth: 47.5% for the first, 68.1% for the second.

Going from `CCC(C)C1NC(=O)C(CCCCN)NC(=O)C(CCCCN)NC(=O)C(CC(C)C)NC(=O)C(CCCCN)NC(=O)C(C(C)CC)NC(=O)C(C(C)C)NC(=O)C(C(C)CC)NC(=O)C(CCCCN)NC(=O)C(CCCCN)NC(=O)C(C)NC(=O)C(CCCCN)NC(=O)C(CC(C)C)NC1=O` (stereo not given) to `CC(C)(C)c1cc(C[P+](c2ccc(Cl)cc2)(c2ccc(Cl)cc2)c2ccc(Cl)cc2)cc(C(C)(C)C)c1O`, the growth rises from 22.2% to 106%.

Compared with `O=C(/C=C1\C(=O)N(Cc2ccccc2)c2ccccc21)c1ccc(OCCN2CCCCC2)cc1`, `Cc1ccc(S(=O)(=O)Nc2cccc(Cn3c(=O)[nH]c4ccc(Oc5ncccn5)cc4c3=O)c2)cc1` is higher in growth: 37.9% for the first, 59.1% for the second.

Going from `COc1cccc(-c2cc(-c3cc4ccccc4oc3=O)nc(N)n2)c1` to `COc1ccc(-c2nc(SCC(C)C)nc(Nc3ccc(C(=O)O)cc3)c2C#N)cc1`, the growth falls from 100% to 93%.

First: O=S(=O)(Cc1cccc2c(CS(=O)(=O)c3ccc(Cl)cc3)cccc12)c1ccc(Cl)cc1
Second: CCOC(=O)c1csc(-c2ccc(COC(=O)c3ccccc3)o2)n1
The growth of the first is lower: 102% for the first, 106% for the second.

`CCS(=O)(=O)N[C@@H]1O[C@H](COC(C)=O)C(OC(C)=O)[C@H](OC(C)=O)C1OC(C)=O` (stereo not given in full) and `CC(Br)c1nc2ccccc2cc1C(N)=O` (stereo not given) are the same in growth: 109% for the first, 109% for the second.

With `COC(=O)[C@H](Cc1cn(C)cn1)NC(=O)[C@H](CC(=O)OCc1ccccc1)NC(=O)Nc1cc(C(F)(F)F)cc(C(F)(F)F)c1` the growth was -93.6% [100 µM] (active).
`Cc1ccc(C(=O)Nc2ccc(CN3CCN(C)CC3)c(C(F)(F)F)c2)cc1C#Cc1cncc2ncccc12` was tested, and the growth was -89.5% (active).
With `Cc1ncc(C(=O)Nc2ccc(CN3CCN(C)CC3)c(C(F)(F)F)c2)cc1C#Cc1c(N)ncc2ccc(F)cc12` the growth was -74.9% (active).
With `Nc1nc2c(c3cnccc13)C(c1cccc(Br)c1)Cc1cnccc1-2` (stereo not given) the growth was -12.7% (active).
For `CC/C(=N\Nc1nc2ccccc2n1C)c1ccccn1`, the growth was -19% (active).
`CCCCCCCCC/C(=N\NC(=O)c1ccncc1)c1ccc(O)c(O)c1O` was tested, and the growth was 8.78% (active).
With `C/C(=N\Nc1ccc(Cl)cn1)c1ccccn1` the growth was 2.33% (active).
In the case of `COc1ccc(Cn2cc3c(c2)-c2oncc2CC3)cc1OC`, the growth is reported as 4.9% (active).
